In all, about 2,400 compounds went through this assay and about 1,400 (58%) were called active. The set was probably picked from earlier hits. This is one part of the list. Values without a mark were called inactive.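 The calls were made as follows: active = inhibition of 30% or more at any tested dose; inconclusive = primary hits over the limit that were never retested; inactive = the rest.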
Experiment: ADP Hunter readout inhibition without MgcRacGAP – biochemical, coupled enzyme counter-screen, artefact control for MgcRacGAP inhibitor project, dose response (AID 624351);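 also: signal is the ADP detection kit reading of free GDP without any GAP enzyme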;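 as to inhibition: 0% = median positive control wells and 100% = median negative control wells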
Details: fluorescence, no MgcRacGAP; series mostly up to 80 µM; inhibition: at the top concentration

SMILES | inhibition | IC50
CCOc1c(Cl)cc(CNc2ccc(N3CCCC3)cc2)cc1OC | -9.27% [at 5 µM] | –
Cc1cc(C)c2nc(C)cc(N/N=C/c3ccc(O)cc3)c2c1 | – | 32.9 µM (active)
COc1ccc(N2C(=O)/C(=C/N(C)C)NC2=S)cc1 | – | 77.5 µM (active)
COc1cc2nc(N3CCNCC3)nc(N)c2cc1OC | 6.38% | –
O=c1oc2cc(O)ccc2c2oc3cc(O)ccc3c12 | – | 54.1 µM (active)
COCCCn1c(=S)[nH]c2sc3c(c2c1=O)CCCC3 | – | 30.9 µM (active)
CCOc1ccccc1N1CCN(C/C=C/c2ccc(N(C)C)cc2)CC1 | 24.8% | –
OC1CCN(C(=S)Nc2ccc(Nc3ccccc3)cc2)CC1 | – | 36.5 µM (active)
c1ccc(-c2ccccc2OCCOCCN2CCOCC2)cc1 | 28% | –
O=S(=O)(/N=S1\CC=CCN1S(=O)(=O)c1ccccc1)c1ccccc1 (centres undefined) | 3.75% | –
COc1cc(/C=N/NC(=O)CC2C(=O)NN=C2C)ccc1O (centres undefined) | – | 59.1 µM (active)
O=C1NC(=NCc2ccccc2)S/C1=C/c1ccc(O)cc1 | – | 20.1 µM (active)
CCN(CC)c1ccc(CN2CCC(C(=O)NCc3ccc(C)cc3)CC2)cc1 | 8.71% | –
COc1cc(C=c2c3ccccc3n3c2cc(-c2ccccc2)[n+]3C)cc(OC)c1OC | 2.94% | –
O=C(CCn1cnc2ccccc21)N/N=C/c1ccc(O)cc1 | – | 57.4 µM (active)
N#CCCN(CCC#N)c1nncs1 | 3.07% | –
COc1cc(C(=S)NCc2ccccc2)cc(Br)c1O | 17.8% | –
COC1=C(Br)C(=O)c2nc(C)ccc2C1=O | -0.53% | –
COc1cc(/C=C/C(=O)OCC(=O)NNC(=O)c2cc(Cl)ccc2OC)ccc1O | – | 55.8 µM (active)
C/C(=N\Nc1ccc(S(=O)(=O)N2CCCCC2)cn1)c1ccc(O)cc1 | – | 20 µM (active)
O=C(COc1ccc(Nc2ccccc2)cc1)OCC(=O)N1CCCCC1 | – | 75.6 µM (active)
CCn1c2ccccc2c2cc(NC(=O)CNC)ccc21 | 22.4% | –

SMILES | inhibition | IC50
CN(C)CCO/N=C(\c1ccc(Br)cc1)c1cccnc1 | 17.3% | –
CC(C)N(CCNCC(O)COc1ccc(C(C)(C)c2ccccc2)cc1)C(C)C (centres undefined) | 17.9% | –
COc1cc(-c2nc3cnccn3c2Nc2ccc(C)cc2)ccc1O | – | 45.3 µM (active)
Cc1ccn2c(Nc3ccc4c(c3)OCO4)c(-c3ccc(O)cc3)nc2c1 | – | 32.4 µM (active)
COc1cc(/C=N/NC(=O)c2cc(C)oc2C)ccc1O | – | 49.8 µM (active)
Cc1cc(C)nc(SCC(=O)c2ccc(O)c(O)c2)n1 | – | 38 µM (active)
COc1cc(/C=N/NC(=O)c2ccccc2)ccc1O | – | 29.6 µM (active)
COc1ccc(Oc2cn[nH]c2-c2ccc(O)cc2O)cc1 | – | 29.9 µM (active)
COc1cc(OC)c(C2Nc3cccc4cccc(c34)N2)c(OC)c1 | -13.7% [at 5 µM] | –
O=C1/C(=C\c2ccccc2)CN(C(=O)CCN2CCCCC2)C/C1=C/c1ccccc1 | 0.94% | –
COc1cc(C)c(N)cc1C(C)C | – | 34.2 µM (active)
COc1cccc(OCC(O)CN2CCN(C)CC2)c1 (centres undefined) | 25.3% | –
C=CCN(CC=C)C(=O)C1CCN(Cc2ccc(OCc3ccccc3)cc2)CC1 | 13.8% | –
CCN(CC)CCC(=O)N1C/C(=C/c2ccccc2)C(=O)/C(=C\c2ccccc2)C1 | -0.82% | –
CC1=NN(c2cccc(C(=O)O)c2)C(=O)/C1=C\C=C\c1ccco1 | 5.84% | –
COc1ccc(NCc2cc3ccccc3[nH]c2=O)cc1 | – | 77.4 µM (active)
CCOc1cc(/C=C2\C(=O)N(Cc3ccco3)C(C)=C2C(=O)OC)ccc1O | – | 68.7 µM (active)
Cc1c(C(=O)N/N=C/c2ccc(O)cc2)sc(=S)n1C | 19.2% | –
COc1cc(/C=N/N=C2/C(=O)Nc3ccccc32)cc(OC)c1O | – | 59.2 µM (active)
COc1cccc(CN2CCN(C(=O)c3ccco3)CC2)c1OC | 14.7% | –
COc1cc(/C=N/Nc2nncn2/N=C/c2ccc(O)c(OC)c2)ccc1O | – | 39 µM (active)
Oc1ccc(Cc2ccc(Cl)cc2)c(O)c1 | – | 78 µM (active)

SMILES | inhibition | IC50
CCOc1ccc2nc(NC(=O)CS(=O)(=O)c3ccccc3)sc2c1 | 4.87% | –
Nc1ccc(Nc2nc(-c3cc4ccccc4oc3=O)cs2)cc1 | 24.4% | –
CC(/C=C/c1ccc(O)cc1)=N/O | – | 11.8 µM (active)
N#Cc1ccccc1S(=O)(=O)N1CCN(C(=O)Cc2coc3cc(O)ccc23)CC1 | – | 33.6 µM (active)
Cc1cs/c(=N\N=C\c2ccc(O)cc2)n1Cc1ccco1 | – | 25.9 µM (active)
CC(C)N1CCN(C(=O)c2cccc(Cl)c2)CC1 | 15.6% | –
Nc1ccccc1Nc1cccc(C(F)(F)F)c1 | – | 78.3 µM (active)
CCOc1cc(/C=N/NC(=O)c2cc(C3CC3)[nH]n2)ccc1O | – | 56.1 µM (active)
CCCSC1=N/C(=C\C=C\c2ccco2)C(=O)S1 | -4.75% | –
O=C(O)c1ccc(N/N=C/c2c[nH]c3ccccc23)cc1 | – | 47.5 µM (active)
O=[N+]([O-])c1cc(Br)c(O)c(C=Nc2ccc(N3CCOCC3)cc2)c1 | – | 13.4 µM (active)
CCOc1cc(C=NNC(=O)c2cccc(S(=O)(=O)N3CCCC3)c2)ccc1O | – | 32.6 µM (active)
COc1ccc(N2CCC(CNC(=S)Nc3cccc(C)c3)C2)cc1 (centres undefined) | – | 72.2 µM (active)
CCCCCC(=O)Nc1cc(S(=O)(=O)O)cc2cc(S(=O)(=O)O)cc(O)c12 | 17.7% | –
CN=c1scc(-c2ccco2)n1/N=C/c1ccc(O)c(O)c1 | – | 43.9 µM (active)
Oc1ccc(NC(=S)Nc2ccccc2)cc1 | – | 55.5 µM (active)
COc1cc(/C=N/Nc2ccc(C(=O)O)cc2)ccc1O | – | 36.1 µM (active)
COc1cc(/C=N/NC(=O)CCn2nnc3ccccc32)ccc1O | – | 53.8 µM (active)
CCn1c(=S)[nH]c2sc3c(c2c1=O)CCCC3 | – | 35 µM (active)
COc1cc(/C=N\NC(=O)CC(=O)NCCc2ccccc2)ccc1O | – | 29.2 µM (active)
